Source: PubChem BioAssay (National Center for Advancing Translational Sciences (NCATS))
KDM5B inhibitor = inhibitors of human KDM5B histone demethylase; Q9UGL1; KDM5B demethylase, FDH-coupled NADH fluorescence (FDH is formaldehyde dehydrogenase); Potency, µM (series often up to 57.7 µM), most hits filed as inhibitors; 220,000 compounds, 2.6% hits; active = well fitted inhibition curve with a large enough effect; also: nearly all actives have a fitted effect of over 70% in size
Target sequence (Q9UGL1 whole entry, looked up): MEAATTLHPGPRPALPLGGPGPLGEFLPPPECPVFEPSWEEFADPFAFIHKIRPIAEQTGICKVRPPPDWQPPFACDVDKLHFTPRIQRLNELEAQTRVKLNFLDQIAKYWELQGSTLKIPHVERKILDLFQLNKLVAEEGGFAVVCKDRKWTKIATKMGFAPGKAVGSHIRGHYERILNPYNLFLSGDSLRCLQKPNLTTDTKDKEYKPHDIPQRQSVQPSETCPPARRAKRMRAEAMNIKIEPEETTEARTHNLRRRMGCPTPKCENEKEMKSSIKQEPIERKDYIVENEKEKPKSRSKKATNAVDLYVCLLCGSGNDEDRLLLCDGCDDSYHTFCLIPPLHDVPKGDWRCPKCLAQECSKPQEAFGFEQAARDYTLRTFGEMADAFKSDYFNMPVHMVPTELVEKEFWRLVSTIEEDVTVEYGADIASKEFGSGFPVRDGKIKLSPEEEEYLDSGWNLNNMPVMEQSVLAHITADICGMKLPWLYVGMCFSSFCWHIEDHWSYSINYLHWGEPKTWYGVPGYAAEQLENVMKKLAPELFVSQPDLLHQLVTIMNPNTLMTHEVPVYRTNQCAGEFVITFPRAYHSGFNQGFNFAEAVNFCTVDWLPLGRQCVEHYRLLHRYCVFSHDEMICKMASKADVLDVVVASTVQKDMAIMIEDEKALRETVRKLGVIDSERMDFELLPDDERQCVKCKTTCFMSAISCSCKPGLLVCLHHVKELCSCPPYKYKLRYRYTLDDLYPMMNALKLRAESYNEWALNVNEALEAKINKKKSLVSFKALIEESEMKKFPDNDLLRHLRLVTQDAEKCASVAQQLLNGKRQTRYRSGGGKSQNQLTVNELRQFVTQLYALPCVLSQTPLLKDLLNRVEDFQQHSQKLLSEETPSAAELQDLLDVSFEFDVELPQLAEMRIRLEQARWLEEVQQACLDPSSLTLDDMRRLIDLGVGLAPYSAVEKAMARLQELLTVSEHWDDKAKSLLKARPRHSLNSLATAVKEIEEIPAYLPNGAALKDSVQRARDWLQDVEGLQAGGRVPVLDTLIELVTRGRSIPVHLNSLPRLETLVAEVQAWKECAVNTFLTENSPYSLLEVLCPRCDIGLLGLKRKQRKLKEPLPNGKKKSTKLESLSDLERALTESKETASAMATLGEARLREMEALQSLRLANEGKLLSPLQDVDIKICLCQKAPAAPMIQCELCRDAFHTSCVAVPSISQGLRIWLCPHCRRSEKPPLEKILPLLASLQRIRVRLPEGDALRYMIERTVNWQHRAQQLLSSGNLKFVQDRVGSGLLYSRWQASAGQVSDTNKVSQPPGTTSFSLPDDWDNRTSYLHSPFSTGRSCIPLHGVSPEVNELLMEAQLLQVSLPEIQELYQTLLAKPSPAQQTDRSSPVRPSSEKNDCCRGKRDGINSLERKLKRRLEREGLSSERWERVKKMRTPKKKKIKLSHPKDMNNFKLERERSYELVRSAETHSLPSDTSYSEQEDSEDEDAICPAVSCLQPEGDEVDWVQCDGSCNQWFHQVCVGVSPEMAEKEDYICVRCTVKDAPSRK
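Compound dilutions met 200 nM (final) KDM5BΔAP for 10 min at room temperature before substrate addition. The substrate mix held 12.5 µM H3K4me3 with cofactors 25 µM α-ketoglutarate and 50 µM Fe²⁺. NADH signal gain over 30 min defined activity.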
Large screens that a line does not name were inactive. Only a selection was taken, and hits are over-represented in it overall.

Cc1noc2c(N(C)C)cc(-c3cccnc3)nc12	none
COc1ccc(NC(=O)N2C[C@@H](F)C[C@H]2C(=O)N2CCc3ccccc3C2)c(C)c1	none
O=C(Cn1ccn2nc3c(c2c1=O)CCCCC3)Nc1cc(F)ccc1F	KDM5B inhibitor 28µM
CN1CCC(Cn2ccc3c(N4CCOCC4)nc(-c4cccc(N[S+](C)(=O)[O-])c4)cc32)CC1	none
O=C(Nc1ccc(Cl)c(C(F)(F)F)c1)C1=C(c2ccccc2)S(=O)(=O)CCO1	none
NCC1Cn2cccc2CN1Cc1ccccc1 (centres undefined)	KDM5B inhibitor 16µM
CC1CCC(C(C)C)C(OCCC[N+](C)(C)C)C1 (centres undefined)	none
C#CCNC(=O)CN1CCCC1C(=O)NCC(F)(F)F (centres undefined)	none
CC(C)c1ccc(/C=N/NC(=O)C2CC2c2ccccc2)cc1 (centres undefined)	none
CNC(=O)[C@@H]1CN(C(=O)CCn2cccn2)C[C@H]1COC	none
O=C(c1ccc(Cl)cc1)N1CCC2(CC1)N=C(c1ccccc1)NO2	none
Cc1ccc2nc(/C(C#N)=C/c3sccc3C)[nH]c2c1	none
N#Cc1nc(-c2ccc(S(=O)(=O)N3CCCCCC3)cc2)oc1NC1CCCCC1	none
Cc1ccc(-c2cc3c(SCC(=O)N4CCN(c5ccccc5F)CC4)nccn3n2)cc1	none
Cc1ccc(-c2cc(C(=O)N3CCC(c4cc(CC(=O)O)[nH]n4)CC3)n[nH]2)o1	KDM5B inhibitor 25.1µM
Cc1ccc(-c2cc(N3CCC(CNC(=O)c4ccc[nH]c4=O)CC3)n[nH]2)cc1	none
Cc1cc(N2CCN(Cc3ccc(F)c(F)c3)C(CCO)C2)nc(N)n1 (centres undefined)	none
Cc1ccsc1CN1CCC2(Cc3ccccc3CNC2=O)C1 (centres undefined)	none
CC(=O)N1CCC(C(=O)NCC2CCN(c3cc(-c4ccc(Cl)cc4)[nH]n3)CC2)CC1	none
O=C(c1ccc(F)cc1Cl)N1CCc2c(nc3cc[nH]n3c2=O)C1	KDM5B inhibitor 28.2µM
CN(C)C(CNC(=O)c1cc(=O)c2cc(Cl)ccc2o1)c1cccs1 (centres undefined)	none
Cc1ccc(SCc2ccccc2C#N)cc1	none
COc1ccc(CCNC(=O)c2cc3c(N4CCCC4)nc(C)cn3n2)cc1OC	none
COc1ncccc1-c1cc2c(ccn2C(C)C)c(C(=O)NCc2c(C)cc(C)[nH]c2=O)n1	none
Oc1ccccc1CN1CCNc2cc(Nc3ccccc3)ncc2C1	none
Cn1cc([C@@H](NC(=O)c2nc3ccccc3[nH]c2=O)C2CC(O)C2)cn1 (some centres undefined)	KDM5B inhibitor 31.6µM
Cc1ccc(C)c(S(=O)(=O)N2CCN(Cn3ncc4ccccc4c3=O)CC2)c1	none
O=Cc1ccc(-c2ccc(I)cc2Cl)o1	none
Cc1cc(=O)n(CC(=O)Nc2cccc(F)c2)c(N(C)Cc2ccccc2)n1	none
CCN(CC)c1ccc(C(=O)NCc2nnc3cc(-c4nc(C)no4)ccn23)cc1	none
CNC(=O)[C@@H](Cc1ccccc1)N1CCC[C@H]1C(=O)NCc1cccnc1	none
O=C(Nc1ccc(F)c(F)c1)c1ccc(Cn2ccn3nc4c(c3c2=O)CCCC4)cc1	KDM5B inhibitor 25µM
COc1ccc(C(=O)N2CCC3(CC2)NC(=O)N(c2ccc(F)cc2)N3)cc1	none
Cc1ccc2oc(C(=O)NC3CC(=O)N(C(C)C)C3)c(C)c2c1 (centres undefined)	KDM5B inhibitor 25µM
COc1ccc([C@@H](NC(=O)c2ccc3nccn3c2)C2CC(O)C2)cn1 (some centres undefined)	KDM5B inhibitor 20µM
Cc1n[nH]c(C)c1S(=O)(=O)N1CCC(C)CC1	none
CC1CCCCN1CCNC(=O)C1CCN(c2nc3cccnc3s2)CC1 (centres undefined)	none
O=C(c1cc(N2CCCCCC2)nc2ccccc12)N1CCOCC1	none
Cc1cccc(C(=O)N(Cc2ccc(C)o2)c2ccccn2)c1	none
O=C(Cn1ccn2nc(-c3ccc4c(c3)OCO4)cc2c1=O)NCc1ccco1	none
COc1ccc(-c2ccc3ncc(Nc4cccc(N[S+](C)(=O)[O-])c4)n3n2)cc1OC	none
O=C1COc2ccc(-c3ccc4c(c3)OCO4)nc2CN1Cc1ccc(F)cc1	KDM5B inhibitor 35.5µM
Nc1c(Cl)cc(NC(=O)c2cnc3ccccc3n2)cc1Cl	none
O=C(Nc1ccccc1)N1CCC(Oc2ccccc2-c2nc(-c3cnccn3)no2)C1 (centres undefined)	none
O=C(NCC1CCCO1)N1CCc2c(nc3cc(-c4ccccc4Cl)[nH]n3c2=O)C1 (centres undefined)	KDM5B inhibitor 20µM
COc1cc(C2CC(=O)c3c(C)nc(Nc4ccccc4)nc3C2)cc(OC)c1OC (centres undefined)	none
O=C(Cc1ccsc1)NCc1nnc2ccc(-c3ccc(Cl)cc3)nn12	KDM5B inhibitor 25µM
Cc1cccc(-c2noc(CSc3n[nH]c(=O)c4cc(-c5ccco5)nn34)n2)c1	none
O=C(NC1CCCC1)N1CC(Oc2ccccc2-c2nc(-c3ccccc3)no2)C1	KDM5B inhibitor 28µM
CNC(=O)[C@@H]1CN(C(=O)c2ocnc2C)C[C@H]1COC	none
CC(OC(=O)c1ccc(C(N)=O)cc1)C(=O)NC(C)c1ccccc1 (centres undefined)	none
Cc1cccn2c(CC(=O)N[C@H](c3ccccn3)C3CC(O)C3)cnc12 (some centres undefined)	none
NC(=S)N/N=C/C1=C(c2ccccc2)C2C=CC1C2 (centres undefined)	none
COc1ccc(C(=O)NCCc2ncc(C)n2C2CC2)cn1	none
COc1ccc(NC(=O)Cn2cccc2-c2nc(-c3ccccc3)no2)cc1OC	none
S=C(NC1CCCCC1)c1ccccc1	none
O=C(c1cc2n(n1)CC(c1ccc(Br)cc1)OC2)N1CCOCC1 (centres undefined)	none
CC1(C)CC(C)(c2ccc(O)cc2)c2ccccc2O1 (centres undefined)	none
C[S+](=O)([O-])c1ccc(-c2nc(C(=O)N3CCOCC3)n3ccccc23)cc1	none
O=C(NCCN1CCOCC1)c1ccc(-c2ccc(N3CCCCCC3)nc2)cc1	KDM5B inhibitor 28µM
Cc1ccc(NS(=O)(=O)c2ccccc2)c(=O)n1CC(=O)N1CCN(CC(C)C)CC1	none
CC(=O)c1ccc(NC(=O)COC(=O)c2csc(NCc3ccccc3)n2)cc1	none
CCn1nc(C(=O)Nc2ccc(OCC(=O)N(C)C)cc2)c2ccccc2c1=O	none
CCc1ccc(CN(C)S(=O)(=O)c2cccc(Br)c2)cc1	none
CCc1ccc(N2CC(c3noc(-c4ccncc4)n3)CC2=O)cc1 (centres undefined)	none
Cn1cnc2c1c(=O)n(CC(=O)Nc1ccc(N3CCCCCC3)cc1)c(=O)n2C	none
COc1ccc(-c2nc(CN3CCS(=O)(=O)CC3)c(C)o2)c(OC)c1C	none
COc1ccc(-c2nc3sc(CCNC(=O)c4cccc(C(F)(F)F)c4)c(C)n3n2)cc1	none
COc1ccc(-c2ccnc3nc(-c4cccs4)nn23)c(F)c1	KDM5B inhibitor 14µM
O=C(Cn1c(=O)nc(-c2ccccc2)c2ccccc21)NCc1ccccc1Cl	none
COc1cc(CNc2nc(-c3c(C)noc3C)cc3cc(C)oc23)cc(OC)c1	KDM5B inhibitor 32µM
O=C(NCCCN1CCOCC1)c1ccc(-c2ccc(N3CCCCCC3)nc2)cc1	KDM5B inhibitor 25µM
CC(=O)Nc1cccc(-c2cc3c(ccn3Cc3ccncc3)c(N3CCOCC3)n2)c1	KDM5B inhibitor 28µM
CCN(CC)CCCNC(=O)C(C)C1CCN(C(=O)c2ccc3nc(-c4ccccc4)oc3c2)CC1 (centres undefined)	none
O=CN1CCN(C(C(=O)O)c2c[nH]c3cc(Br)ccc23)CC1 (centres undefined)	none
CCOc1ccc(C(=O)CC2(O)C(=O)Nc3ccc(CC)cc32)cc1 (centres undefined)	none
